# Laboratory results: PubChem BioAssay
# “And” between values parts separate entries of the source, which are not always exact repeats. Equal entries are not always repeated. The source made the active and inactive calls.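 Rule for the calls, unless noted: active = z-score of at least 1.8 in each of two replicates, scored against plate mean and spread of sample wells; inactive = the rest.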
# Tests used:
# [1] = stimulators of nuclear beta-catenin in C2C12, primary screen, imaging, WNT3A-conditioned medium, mouse C2C12, NPC library (AID 1117326; in the data active = nuclear beta-catenin stimulation mostly above about 4.2%, no sharp cut-off; inactive = mostly below about 10%); settings: stronger effect = higher value
# [2] = stimulators of insulin release from INS-1E, primary screen, cell-based, 5 mM glucose, NPC library (AID 1117329;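 active = compound raises insulin release from rat beta cells at 5 mM glucose, no numeric limit stated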); settings: rat INS-1E insulin secretion, at 10 µM, stronger effect = higher value
# [3] = growth inhibition of GSK3B-pretreated HCT116 cells – cell-based, CellTiter-Glo, 0.2 to 20 µM (AID 1117336;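 active = compounds lowering colon cancer cell viability after pretreatment blocking the GSK3B kinase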); settings: HCT116 viability after GSK3B inhibitor, at 20 µM, stronger effect = higher value
# [4] = inhibition of endothelial tube formation, primary screen, imaging, VEGF stimulated, CD31 staining, tube area, NPC library (AID 1117340;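 active = compound that reduces growth-factor-driven endothelial tube area in a mixed cell culture, no cutoff stated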); settings: VEGF-stimulated ADSC/ECFC co-culture, at 10 µM, stronger effect = higher value
# [5] = glucagon-like peptide 1 release enhancers, primary assay, NCI-H716 cell line, NPC library (AID 1117341;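 active = compound raises GLP1 secretion from the human gut endocrine cells, with no numeric limit stated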); settings: NCI-H716 cells, at 10 µM, stronger effect = higher value
# [6] = HCT116 colon cancer cell growth inhibition, primary screen, CellTiter-Glo luminescence, NPC library (AID 1117342;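 active = compounds that lower survival of HCT116 colon cancer cells in the luminescence readout, no numeric limit stated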); settings: at 20 µM (top of the series)
# [7] = CellTiter-Glo luminescent readout of SW480 viability loss, NPC library primary (AID 1117343;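 active = compounds that lower viability of the colon cancer cells in the luminescence readout, with no numeric limit stated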); settings: CellTiter-Glo luminescence; at 20 µM (top of the series)
# [8] = decreased DLD-1 cellular survival, CellTiter-Glo luminescent readout, NPC compound collection, primary HTS (AID 1117346;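 active = compounds that lower survival of DLD-1 colon cancer cells in the luminescence readout, no cutoff given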); settings: DLD-1 viability, CellTiter-Glo luminescence; at 20 µM (top of the series)
# [9] = sensitizers of A549 cells to miR-34 induction, primary screen, imaging, A549 dox-inducible miR-34, nuclei and caspase counts (AID 1347080;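 active = compounds whose cell count with miR-34 switched on is under 0.7 times the count with it off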); settings: A549 miR-34 inducible, Hoechst nuclei count, 48 h
# [10] = viability rescue of complex I mutant cybrids, primary screen, cell-based, galactose medium, ATP luminescence (AID 1645843); settings: complex I mutant cybrid cells, 72 h, stronger effect = higher value;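 note: positive z means more ATP and so rescue of galactose-driven cybrid death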
# [11] = test system: Aerobactin synthetase IucA (Klebsiella pneumoniae, hypervirulent); experiment: IucA enzyme inhibition, biochemical, LOPAC library, absorbance readout (AID 1346212; call rule not given here;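 note: 100% = no compound wells and 0% = no enzyme wells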); settings: IucA enzyme assay, absorbance (OD) readout; stronger effect = lower value;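 tested at 8 µM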
# [12] = test system: Hepatitis C virus NS3 helicase; experiment: HCV NS3 helicase inhibitors, primary screen, biochemical, fluorescence polarization, LOPAC1280 library (AID 687035; in the data active = inhibition above about 37%); settings: Purified HCV NS3 helicase, Cy5-dT15 ssDNA binding fluorescence polarization; stronger effect = higher value; concentration not given here
# [13] = Cy5 fluorescence quenching or enhancement artefacts, artefact control for HCV NS3 helicase inhibitor project, biochemical, LOPAC1280 (AID 687037; call rule not given here); settings: Cy5-DNA-NS3h complex fluorescence interference counterscreen
# [14] = liver-stage malaria parasite growth inhibition, primary screen, cell-based, HepG2, luciferase luminescence, HepG2 viability (AID 624349; in the data active = parasite load remaining mostly below about 12%, no sharp cut-off; inactive = mostly above about 10%;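 note: 100% = mean of DMSO negative control wells on the same plate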); settings: P. berghei liver stage in HepG2, luciferase luminescence, concentration not given here; parasite load remaining: stronger effect = lower value; viability: measured here: HepG2 viability without parasites
# [15] = survival rescue of mitochondrial mutant cells in low glucose, primary screen, MELAS cybrids, Rieske KO mouse fibroblasts, CellTiter-Glo (AID 1508586;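 active = mean z-score across replicates of 1.96 or higher in either the MELAS or the Rieske mutant cell line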;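 note: z relative to plate mean and SD of compound and empty wells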)
# [16] = stronger effect = lower value, cell number ratio, induced over uninduced
# [17] = measured here: relative caspase fold change +Dox/-Dox
# [18] = measured here: total cells with miR-34 induction, stronger effect = lower value
# [19] = measured here: total cells without miR-34 induction
smiles,measurement,setting,value
O=C(O)c1ccc2[nH]cc(CCCCN3CC=C(c4ccccc4)CC3)c2c1,nuclear beta-catenin stimulation,[1]; at 10 µM,-0.5% (inactive)
same,nuclear beta-catenin stimulation,"[1]; stimulation, at 2 µM",-1.8%
same,insulin secretion stimulation,[2],2.5% (inactive)
same,viability decrease,[3],5.1% (inactive)
same,tube area decrease,[4],-17.1% (active)
same,GLP1 secretion stimulation,[5],-2% (inactive)
same,inhibition of viability,[6],18.8% (inactive)
same,viability decrease (inhibition),[7],-17.9% (inactive)
same,viability decrease (inhibition),[8],-14.3% (inactive)
same,fold change,[9]; [16],0.916 (inactive)
same,fold change,[9]; [17],1.13
same,cell count,[9]; [18],8600
same,cell count,[9]; [19],9380
same,z-score,[10],-0.035 (inactive)
CN1[C@@H]2CC[C@H]1CC(OC(=O)c1cc(Cl)cc(Cl)c1)C2 (stereo not given in full),nuclear beta-catenin stimulation,[1]; at 10 µM,5.5% (inactive)
same,nuclear beta-catenin stimulation,"[1]; stimulation, at 2 µM",3.7%
same,insulin secretion stimulation,[2],14.4% (inactive)
same,viability decrease,[3],59.7% (active)
same,tube area decrease,[4],2.2% (inactive)
same,GLP1 secretion stimulation,[5],13.6% (inactive)
same,inhibition of viability,[6],87.1% (active)
same,viability decrease (inhibition),[7],63.5% (active)
same,viability decrease (inhibition),[8],85.1% (active)
same,remaining activity,[11],96.1% (inactive)
Clc1cccc(SC2CCNCC2)n1,nuclear beta-catenin stimulation,[1]; at 10 µM,1% (inactive)
same,nuclear beta-catenin stimulation,"[1]; stimulation, at 2 µM",2%
same,insulin secretion stimulation,[2],4.8% (inactive)
same,viability decrease,[3],-32% (inactive)
same,tube area decrease,[4],5.5% (inactive)
same,GLP1 secretion stimulation,[5],0.9% (inactive)
same,inhibition of viability,[6],11.5% (inactive)
same,viability decrease (inhibition),[7],17.2% (inactive)
same,viability decrease (inhibition),[8],-11.3% (inactive)
same,fold change,[9]; [16],1.01 (inactive)
same,fold change,[9]; [17],0.88
same,cell count,[9]; [18],8450
same,cell count,[9]; [19],8400
same,z-score,[10],-0.34 (inactive)
Cc1ncsc1CCCl,inhibition,[12],-2% (inactive)
same,fluorescence ratio (interference),[13],1 (inactive)
same,nuclear beta-catenin stimulation,[1]; at 10 µM,1% (inactive)
same,nuclear beta-catenin stimulation,"[1]; stimulation, at 2 µM",2.4%
same,insulin secretion stimulation,[2],-0.8% (inactive)
same,viability decrease,[3],-208% (inactive)
same,tube area decrease,[4],-22% (inactive)
same,GLP1 secretion stimulation,[5],-0.4% (inactive)
same,inhibition of viability,[6],-3.1% (inactive)
same,viability decrease (inhibition),[7],43.8% (inactive)
same,viability decrease (inhibition),[8],72.4% (active)
same,fold change,[9]; stronger effect = lower value,0.959 (inactive) and 0.961 (inactive)
same,fold change,[9]; [17],0.758 and 0.938
same,cell count,[9]; [18],9720 and 8120
same,cell count,[9]; [19],10100 and 8450
same,z-score,[10],0.7 (inactive) and 0.075 (inactive)
Cc1nnc2n1-c1sc(CCC(=O)N3CCOCC3)cc1C(c1ccccc1Cl)=NC2,nuclear beta-catenin stimulation,[1]; at 10 µM,0.3% (inactive)
same,nuclear beta-catenin stimulation,"[1]; stimulation, at 2 µM",-0.9%
same,insulin secretion stimulation,[2],3.7% (inactive)
same,viability decrease,[3],11.7% (inactive)
same,tube area decrease,[4],1.8% (inactive)
same,GLP1 secretion stimulation,[5],0.4% (inactive)
same,inhibition of viability,[6],13.6% (inactive)
same,viability decrease (inhibition),[7],-4.5% (inactive)
same,viability decrease (inhibition),[8],-5.7% (inactive)
same,fold change,[9]; stronger effect = lower value,1.01 (inactive)
same,fold change,[9]; [17],0.912
same,cell count,[9]; [18],9280
same,cell count,[9]; [19],9210
same,z-score,[10],-0.365 (inactive)
c1ccc(C2CC2)c(OCC2=NCCN2)c1,parasite load remaining,[14],45.2% (inactive)
same,viability,[14],96.5%
same,inhibition,[12],-4% (inactive)
same,fluorescence ratio (interference),[13],1 (inactive)
same,nuclear beta-catenin stimulation,[1]; at 10 µM,1.3% (inactive)
same,nuclear beta-catenin stimulation,"[1]; stimulation, at 2 µM",0.6%
same,insulin secretion stimulation,[2],-0.5% (inactive)
same,viability decrease,[3],-54.5% (inactive)
same,tube area decrease,[4],-3.7% (inactive)
same,GLP1 secretion stimulation,[5],10.4% (inactive)
same,inhibition of viability,[6],5.23% (inactive)
same,viability decrease (inhibition),[7],7% (inactive)
same,viability decrease (inhibition),[8],-2.1% (inactive)
same,remaining activity,[11],98% (inactive)
same,z-score,"[15]; MELAS cybrid survival, CellTiter-Glo 48 h, stronger effect = higher value",-0.68 (inactive)
same,z-score,"[15]; Rieske KO mouse fibroblast survival, CellTiter-Glo 72 h",-0.25
same,z-score,[10],-0.075 (inactive) and 0.06 (inactive) and 0.195 (inactive)
